Sampled rows, rich in hits. Any-hit rate of the full collection: about 4.1%.
DAX1 inh-1 – inhibitors of human orphan nuclear receptor DAX1 (NR0B1) | HEK293 Gal4-DAX1 luciferase reporter, luminescence | inhibition, % at 6.75 µM | 340,000 compounds, 0.99% hits | AID 504766;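 active = inhibition above the mean over all tested compounds plus 3 SD, cut at about 4.2% in these data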;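 note: 0% = DAX1-transfected cells with DMSO and 100% = empty-vector control cells with DMSO; inhibition shows as a rise in luminescence from relieved DAX1 repression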
Target sequence (P51843 207-470 limits assumed): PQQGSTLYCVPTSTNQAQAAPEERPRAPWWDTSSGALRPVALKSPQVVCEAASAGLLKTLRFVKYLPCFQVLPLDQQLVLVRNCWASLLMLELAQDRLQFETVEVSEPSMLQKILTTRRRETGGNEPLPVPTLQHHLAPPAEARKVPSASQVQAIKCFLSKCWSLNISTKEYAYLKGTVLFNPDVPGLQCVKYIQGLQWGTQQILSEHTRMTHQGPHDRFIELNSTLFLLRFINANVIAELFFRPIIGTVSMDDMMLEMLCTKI
hcDAF12 agonist – H. contortus DAF-12 activation, primary screen | HEK293 hcDAF-12 lit1-tk-luc reporter, luminescence; 0% DMSO, 100% Δ7-dafachronic acid | activation, % at 6.8 µM | 370,000 compounds, 1.4% hits | AID 652067;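 active = activation above the mean of all tested compounds plus 3 SD, cut at about 5.5% in these data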;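 note: 100% = response to 3 µM Δ7-dafachronic acid high control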
ssDAF12 agonist – activators of S. stercoralis DAF-12 nuclear receptor. HEK293 ssDAF-12/GRIP1 lit1-tk-luc reporter, luminescence; % of 3 µM dafachronic acid response. activation, % at 6.8 µM. 370,000 compounds, 1% hits;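 active = activation above the mean over all tested compounds plus 3 SD, cut at about 0.9% in these data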;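 note: 0% = DMSO-only wells and 100% = 3 µM delta7-dafachronic acid wells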
DAX1 inh-2 – DAX1 (NR0B1) inhibition, primary screen; inhibition, % at 6.8 µM; HEK293T StAR-luciferase reporter, SF-1/DAX-1 repression relief; 370,000 compounds, 1.1% hits;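 active = inhibition above the mean over all tested compounds plus 3 SD, cut at about 3.6% in these data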;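 note: 0% = DAX-1 cells with DMSO and 100% = cells lacking DAX-1 with DMSO; higher inhibition means more luminescence from relief of DAX-1 repression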
hgDAF12 agonist – activates the H. glycines DAF-12 receptor ligand-binding domain; HEK293 GAL4-hgDAF12 UAS-luciferase reporter, agonist luminescence; normalized to butyrate control; 370,000 compounds, 1.8% hits; activation, % at 6.8 µM; AID 687014;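 active = activation above a cutoff set at the mean of all screened compounds plus 3 SD, cut at about 10% in these data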;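 note: 0% = DMSO wells and 100% = sodium butyrate wells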
* hit, by the source's call; x = no result shown.

SMILES	DAX1 inh-1	hcDAF12 agonist	ssDAF12 agonist	DAX1 inh-2	hgDAF12 agonist
Cc1ccccc1NC(=O)CN(C)S(=O)(=O)c1ccc2c(c1)n(C)c(=O)c(=O)n2C	0.8	-0.4	-1.3	-0.3	-3.0
O=C(Nc1ccc2c(c1)OCO2)Nc1ccc(Cl)cc1Cl	-0.7	0.6	-1.1	1.2	6.7
O=C(CSc1nc2c([nH]c3ccccc32)c(=O)n1-c1ccccc1)N1CCOCC1	0.2	6.0*	-0.9	-0.3	3.0
COc1ccccc1NS(=O)(=O)c1ccc(C)c(C(=O)NCC2(N(C)C)CCCCC2)c1	-0.4	1.2	-1.3	2.9	-1.4
COC(=O)[C@]12C[C@H](CC(=O)NCc3cccc4ccccc34)C(=O)N(Cc3ccco3)C1=C[C@H](C1CCCC1)O[C@@H]2C	x	-0.1	-1.5	-0.3	-0.5
Cc1ccc(/C=C/S(=O)(=O)NCC(=O)OCC(=O)Nc2c(F)cccc2F)cc1	-0.6	2.2	-0.5	-6.4	0.2
CCC(=O)Nc1ccc(NC(=O)c2ccco2)c(OC)c1	1.9	-0.8	-0.9	0.8	4.5
O=[N+]([O-])c1ccc2nc(C(O)C(O)c3nc4ccc([N+](=O)[O-])cc4[nH]3)[nH]c2c1 (stereo unspecified)	1.9	1.6	1.0*	-0.2	4.5
Cc1cccc(N2Cc3ccc(Br)cc3C2)c1	3.7	6.5*	-0.5	0.5	5.6
CCCC(C)CO (stereo unspecified)	1.1	-1.0	-1.4	0.1	-3.0
Cc1ccc(C)c(NC(=S)NC2CC3CCC(C2)N3Cc2ccco2)c1 (stereo unspecified)	0.6	-0.3	1.6*	0.2	1.5
CC(=O)N/C(=C\c1ccccc1)C(=O)OCC(=O)c1c(N)n(CC(C)C)c(=O)n(C)c1=O	4.4*	-1.1	-1.0	0.7	-0.8
Cc1nn(-c2ccccc2)c(C)c1-c1ccccc1O	-1.1	-1.8	-0.6	-0.2	-2.6
CCOC(=O)NC[C@@]1(C(=O)OC)CC(=O)N(Cc2ccc(Cl)cc2)[C@@H]1c1ccc(OC)cc1	x	3.9	-0.3	-0.6	-2.3
Cn1c(=O)oc2cc(S(=O)(=O)NCc3ccc(F)cc3)ccc21	0.8	1.3	-0.4	-0.7	0.4
Cc1ccc(Cc2c(-c3ccc(C)cc3)nc3ccc(Br)cn23)cc1	3.1	4.6	-0.1	2.6	8.6
CCOc1cccc(-c2cc(C(=O)NN)[nH]n2)c1	1.9	0.9	-1.6	0.5	11.3*
COc1ccccc1C(=O)NNC(=O)CCC(=O)NCc1ccccc1	0.5	5.7*	-0.4	0.2	1.6
CCOC(=O)[C@]12CCCC=C1N(Cc1ccc(OC)cc1)C(=O)[C@@H]2CC(=O)N1CCN(C(=O)C2CC2)CC1	x	-1.3	1.8*	-1.6	-0.8
CN(Cc1ccccc1)C(=O)OCc1cn(Cc2ccccc2F)nn1	x	-0.9	-1.5	0.2	0.7
CC(=O)ONC(=Nc1ccccc1)c1nonc1N	5.2*	-0.7	-1.2	0.2	2.2
CCn1c(O)c(/C=C2\C=Nc3ccccc32)sc1=Nc1ccc(C)cc1	0.4	-1.4	-1.9	0.3	1.3
CCSc1nnc(N2C(=O)CC(c3ccsc3)C3=C2CC(C)(C)CC3=O)s1 (stereo unspecified)	5.3*	-1.6	-1.1	1.7	-2.7
CCN1C(=O)Nc2cccc3cccc1c23	4.8*	1.0	-0.5	-0.5	-1.9
Oc1ccccc1C1=NN(c2ccccc2)C(c2ccc(F)cc2)C1 (stereo unspecified)	-0.2	-0.8	-1.1	-0.1	0.0
SMILES	DAX1 inh-1	hcDAF12 agonist	ssDAF12 agonist	DAX1 inh-2	hgDAF12 agonist
CCCC(=O)Nc1nc2ccc(S(N)(=O)=O)cc2s1	1.0	3.5	-0.3	-0.2	2.5
CC(=O)Nc1cccc(NC(=O)Nc2ccc(F)cc2F)c1	-0.3	-2.3	1.3*	-0.5	3.6
Clc1cccc(Cl)c1CSc1cc2c(nn1)-c1ccccc1CC2	-0.8	-0.6	-1.3	-0.6	-1.0
COc1ccc2oc(-c3ccc(C)c(NC(=O)c4ccc(N5CCOCC5)c([N+](=O)[O-])c4)c3)nc2c1	0.6	3.4	0.0	2.0	10.5*
Cn1cccc1C(=O)N1CCN(S(=O)(=O)c2ccc(Cl)s2)CC1	x	-0.8	-1.3	-1.4	-4.5
Cc1nc2sc(-c3ccccc3)cc2c(=O)n1-n1cccc1	2.1	2.8	-0.5	1.6	11.4*
COc1ccc(C2Nc3ccccc3C(=O)N2c2ccccc2)cc1CN1CCOCC1 (stereo unspecified)	6.1*	0.6	-1.1	-0.6	0.4

Assay outcomes deposited in PubChem BioAssay by The Scripps Research Institute Molecular Screening Center.
